Assay results reported in the antibiotic and cytotoxicity screens of Wong et al. (2023).
About 1,500 (3.8%) of roughly 39,000 compounds were called active. Many of the other results were omitted from the sample, so actives are more common in it than they were.

These molecules were tested on HSkMC (human skeletal muscle cells) (assay: cytotoxicity call (relative viability < 0.9)). Details: 10 µM.
`C[C@@H]1CN([C@H](C)CO)C(=O)c2cc(C#Cc3cccc(F)c3)cnc2O[C@H]1CN(C)CC1CCOCC1` was tested, and the cytotoxicity call was “inactive”.
For `O=C(C[C@@H]1CC[C@@H]2[C@H](COC[C@H](O)CN2S(=O)(=O)c2ccccc2F)O1)N1CCC(Cc2ccccc2)CC1`, the cytotoxicity call was “inactive”.
With `CSCC[C@H](NC(=O)[C@@H](N)Cc1c[nH]c2ccccc12)C(=O)N[C@@H](CC(=O)O)C(=O)N[C@@H](Cc1ccccc1)C(N)=O` the cytotoxicity call was “inactive”.
For `C[C@H](CO)N1C[C@H](C)[C@H](CN(C)C(=O)c2ccncc2)OCCCC[C@H](C)Oc2ccc(NS(=O)(=O)c3cn(C)cn3)cc2C1=O`, the cytotoxicity call was “inactive”.
For `COc1ccc(NC(=O)Nc2ccc3c(c2)C(=O)N([C@@H](C)CO)C[C@@H](C)[C@@H](CN(C)S(=O)(=O)c2cccs2)OCCCC[C@H](C)O3)cc1`, the cytotoxicity call was “inactive”.
For `COc1cccc(S(=O)(=O)N(C)C[C@@H]2Oc3ncc(C#CCN(C)C)cc3C(=O)N([C@H](C)CO)C[C@@H]2C)c1`, the cytotoxicity call was “inactive”.
For `CCNC(=S)N1CCC[C@H](C(N)=O)C1`, the cytotoxicity call was “inactive”.
With `COc1ccc(CN(C)C[C@H]2OCCCC[C@H](C)Oc3ccc(NC(=O)Nc4ccc(C(F)(F)F)cc4)cc3C(=O)N([C@@H](C)CO)C[C@@H]2C)cc1` the cytotoxicity call was “active”.
In the case of `O=C(C[C@@H]1CC[C@@H]2[C@H](COC[C@@H](O)CN2S(=O)(=O)c2ccccc2)O1)N[C@@H]1CCN(Cc2ccccc2)C1`, the cytotoxicity call is reported as “inactive”.
`C[C@@H]1CN([C@H](C)CO)C(=O)c2cc(NC(=O)Cc3ccccc3)ccc2O[C@@H](C)CCCCO[C@H]1CN(C)C(=O)Nc1cccc2ccccc12` was tested, and the cytotoxicity call was “inactive”.
`C[C@@H]1CCCCO[C@@H](CN(C)Cc2ccc(C(F)(F)F)cc2)[C@@H](C)CN([C@@H](C)CO)C(=O)c2cc(NC(=O)Nc3ccc4c(c3)OCO4)ccc2O1` was tested, and the cytotoxicity call was “inactive”.
With `C[C@H]1CCCCO[C@H](CN(C)C(=O)Nc2ccc(C(F)(F)F)cc2)[C@@H](C)CN([C@@H](C)CO)C(=O)c2cc(NS(=O)(=O)c3ccccc3)ccc2O1` the cytotoxicity call was “active”.
`C[C@H](CO)N1C[C@H](C)[C@@H](CN(C)C(=O)Nc2ccc(F)cc2)Oc2ccc(NC(=O)C3CC3)cc2CC1=O` was tested, and the cytotoxicity call was “inactive”.
With `C[C@@H]1CN([C@@H](C)CO)C(=O)c2cc(NS(=O)(=O)c3cccs3)ccc2O[C@@H](C)CCCCO[C@H]1CN(C)C(=O)Nc1cccc2ccccc12` the cytotoxicity call was “inactive”.
For `C[C@@H]1CCCCO[C@@H](CN(C)Cc2ccc(Cl)c(Cl)c2)[C@@H](C)CN([C@H](C)CO)C(=O)c2cc(NC(=O)CCCN(C)C)ccc2O1`, the cytotoxicity call was “inactive”.
In the case of `C=CCC[C@@H](Cc1ccc(F)cc1)C(=O)O[C@H](CNC(=O)[C@H](CC=C)CC(=O)N(CCO)Cc1ccccc1)c1ccccc1`, the cytotoxicity call is reported as “inactive”.
`C[C@H](CO)N1C[C@H](C)[C@H](CN(C)C(=O)Cc2ccncc2)Oc2cc(C#CC3(O)CCCC3)ccc2S1(=O)=O` was tested, and the cytotoxicity call was “inactive”.
`C[C@H]1CN([C@@H](C)CO)C(=O)Cc2cc(NS(=O)(=O)c3ccc(F)cc3)ccc2O[C@H]1CN(C)Cc1ccc(Oc2ccccc2)cc1` was tested, and the cytotoxicity call was “active”.
In the case of `O=C(O)C[C@@H](O)C(=O)O`, the cytotoxicity call is reported as “inactive”.
`Cc1cccc(S(=O)(=O)N2C[C@@H](O)COC[C@@H]3O[C@H](CC(=O)NCCCN4CCOCC4)CC[C@H]32)c1` was tested, and the cytotoxicity call was “inactive”.
`C[C@H]1CN([C@@H](C)CO)C(=O)Cc2cc(NC(=O)Nc3ccccc3)ccc2O[C@@H]1CN(C)Cc1ccc(C(F)(F)F)cc1` was tested, and the cytotoxicity call was “active”.
For `O=C(C[C@H]1CC[C@H]2[C@@H](COC[C@@H](O)CN2S(=O)(=O)c2ccc(Cl)cc2)O1)N[C@H]1CCN(Cc2ccccc2)C1`, the cytotoxicity call was “inactive”.
With `O=C(Nc1ccc(Oc2ccc(Cl)cc2)c(Cl)c1)c1cc(I)cc(I)c1O` the cytotoxicity call was “active”.
In the case of `C[C@H](CO)N1C[C@H](C)[C@@H](CN(C)C(=O)Nc2ccc(F)cc2)Oc2ccc(NC(=O)Nc3cccc4ccccc34)cc2CC1=O`, the cytotoxicity call is reported as “inactive”.
`COc1ccc2c3c([nH]c2c1)[C@@H](CO)N(Cc1ccccc1)C[C@]13CCN(CC1)C(=O)Nc1cccc(c1)F` was tested, and the cytotoxicity call was “inactive”.
In the case of `C[C@H](CO)N1C[C@H](C)[C@@H](CN(C)Cc2ccc(C(F)(F)F)cc2)Oc2c(NC(=O)Nc3ccc(C(F)(F)F)cc3)cccc2C1=O`, the cytotoxicity call is reported as “inactive”.
`C[C@H](CO)N1C[C@H](C)[C@H](CN(C)Cc2ccc(C(=O)Nc3ccccc3N)cc2)Oc2ccc(NC(=O)C3CCCCC3)cc2C1=O` was tested, and the cytotoxicity call was “inactive”.
With `C[C@H](CO)N1C[C@H](C)[C@H](CN(C)C(=O)Nc2cccc3ccccc23)OCCCC[C@H](C)Oc2ccc(NS(C)(=O)=O)cc2C1=O` the cytotoxicity call was “inactive”.
In the case of `Nc1ncnc2c1c(-c1ccc(Cl)cc1)nn2-c1cccc(-c2cnnn2Cc2cccc(-c3ccccc3)c2)c1`, the cytotoxicity call is reported as “active”.
`Nc1cc(Cl)ncn1` was tested, and the cytotoxicity call was “inactive”.
With `C[C@@H]1CN([C@@H](C)CO)C(=O)c2cc(-c3cccc(C(=O)N(C)C)c3)cnc2O[C@@H]1CN(C)S(=O)(=O)c1cccc(F)c1` the cytotoxicity call was “inactive”.
For `C[C@@H]1CCCCO[C@@H](CN(C)C(=O)Cc2ccccc2)[C@H](C)CN([C@@H](C)CO)C(=O)c2cc(NC(=O)C3CCCCC3)ccc2O1`, the cytotoxicity call was “inactive”.
`NC1CCN(C(=O)N2CCCC2)CC1` was tested, and the cytotoxicity call was “inactive”.
For `COc1ccc(CN(C)C[C@@H]2OCCCC[C@H](C)Oc3ccc(NC(=O)C4CCCCC4)cc3C(=O)N([C@@H](C)CO)C[C@@H]2C)cc1`, the cytotoxicity call was “inactive”.
With `O=C(O[C@H]1[C@H](O)[C@@H](CO)O[C@H](c2c(O)cc(O)c(C(=O)c3ccc(O)cc3)c2O)[C@H]1OC(=O)c1cc(O)c(O)c(O)c1)c1cc(O)c(O)c(O)c1` the cytotoxicity call was “inactive”.
In the case of `C[C@H]1CN([C@@H](C)CO)C(=O)Cc2cc(NC(=O)Nc3ccc(Cl)c(Cl)c3)ccc2O[C@H]1CN(C)S(=O)(=O)c1ccc(Oc2ccccc2)cc1`, the cytotoxicity call is reported as “inactive”.
For `CN1C[C@H](O)COC[C@@H]2O[C@@H](CC(=O)N3CCN(c4ccccc4)CC3)CC[C@H]21`, the cytotoxicity call was “inactive”.
In the case of `O=C(C[C@H]1CC[C@@H]2[C@H](COC[C@@H](O)CN2S(=O)(=O)c2cccc(Cl)c2)O1)N1CCOCC1`, the cytotoxicity call is reported as “inactive”.
In the case of `C[C@@H]1CN([C@@H](C)CO)C(=O)c2cc(NC(=O)Nc3ccc(C(F)(F)F)cc3)ccc2O[C@@H]1CN(C)Cc1ccc(C(=O)Nc2ccccc2N)cc1`, the cytotoxicity call is reported as “inactive”.
`C[C@H](CO)N1C[C@H](C)[C@@H](CN(C)Cc2ccc(-c3ccccc3)cc2)Oc2ccc(NC(=O)Nc3ccc(F)cc3)cc2C1=O` was tested, and the cytotoxicity call was “inactive”.
In the case of `C[C@@H]1CN([C@@H](C)CO)C(=O)Cc2cc(NS(=O)(=O)c3ccccc3)ccc2O[C@@H]1CN(C)Cc1ccc(-c2ccccc2)cc1`, the cytotoxicity call is reported as “active”.
In the case of `C[C@H](CO)N1C[C@H](C)[C@@H](CN(C)C(=O)Nc2cccc3ccccc23)Oc2c(NC(=O)Nc3ccc(C(F)(F)F)cc3)cccc2C1=O`, the cytotoxicity call is reported as “inactive”.
For `C[C@H]1CN([C@@H](C)CO)C(=O)c2cc(Br)cnc2O[C@H]1CN(C)S(=O)(=O)c1cccs1`, the cytotoxicity call was “inactive”.
With `C[C@H]1CN([C@@H](C)CO)C(=O)c2cccc(NS(C)(=O)=O)c2O[C@H]1CN(C)S(=O)(=O)c1ccc(F)cc1` the cytotoxicity call was “inactive”.
`C[C@@H]1CN([C@H](C)CO)C(=O)c2cc(NC(=O)Nc3ccc4c(c3)OCO4)ccc2O[C@@H](C)CCCCO[C@@H]1CN(C)Cc1ccc(C(F)(F)F)cc1` was tested, and the cytotoxicity call was “inactive”.
With `C=CC[C@H](CC(=O)N(CCO)Cc1ccccc1)C(=O)N[C@H](COC(=O)[C@H](CC=C)CC(=O)OC(C)(C)C)Cc1c[nH]c2ccccc12` the cytotoxicity call was “inactive”.
In the case of `C[C@H]1CN([C@@H](C)CO)C(=O)Cc2cc(NC(=O)Nc3ccc(Cl)c(Cl)c3)ccc2O[C@H]1CN(C)S(=O)(=O)c1ccc(Cl)cc1`, the cytotoxicity call is reported as “active”.
In the case of `COc1cc(/C=C/C(=O)N2CCC=CC2=O)cc(OC)c1OC(=O)CCCCCCCCCCC(=O)Oc1c(OC)cc(/C=C/C(=O)N2CCC=CC2=O)cc1OC`, the cytotoxicity call is reported as “inactive”.
With `C=CCC[C@H](Cc1ccc(F)cc1)C(=O)O[C@H](CNC(=O)[C@@H](CC=C)CC(=O)N(CCO)Cc1ccccc1)c1ccccc1` the cytotoxicity call was “inactive”.
With `COc1ccc(-c2ccccn2)cc1` the cytotoxicity call was “inactive”.
`C[C@@H]1CN([C@H](C)CO)C(=O)c2cc(NC(=O)NC3CCCCC3)ccc2O[C@@H]1CN(C)Cc1ccc(C(F)(F)F)cc1` was tested, and the cytotoxicity call was “inactive”.
For `COc1cccc(S(=O)(=O)N(C)C[C@H]2Oc3ncc(Br)cc3C(=O)N([C@H](C)CO)C[C@H]2C)c1`, the cytotoxicity call was “inactive”.
With `O=C(C[C@@H]1C[C@@H]2c3cc(NC(=O)Nc4ccc(C(F)(F)F)cc4)ccc3O[C@@H]2[C@H](CO)O1)NCc1cc(F)ccc1F` the cytotoxicity call was “inactive”.
`C[C@H](CO)N1C[C@H](C)[C@@H](CN(C)S(=O)(=O)c2ccc(Cl)cc2)OCCCC[C@H](C)Oc2ccc(NS(=O)(=O)c3ccccc3)cc2C1=O` was tested, and the cytotoxicity call was “inactive”.
With `C[C@@H]1CN([C@H](C)CO)C(=O)c2cc(NS(=O)(=O)c3ccc(Cl)cc3)ccc2O[C@H]1CN(C)Cc1ccc(C(=O)Nc2ccccc2N)cc1` the cytotoxicity call was “inactive”.
`CC1CC(OC(=O)c2ccccc2O)CC(C)(C)C1` (centres undefined) was tested, and the cytotoxicity call was “active”.
For `C[C@@H]1CN([C@H](C)CO)C(=O)Cc2cc(NC(=O)Nc3ccc(C(F)(F)F)cc3)ccc2O[C@H]1CN(C)Cc1ccc(C(F)(F)F)cc1`, the cytotoxicity call was “active”.
In the case of `COc1ccc(S(=O)(=O)N[C@H]2C=C[C@H](CC(=O)N3CCC(Cc4ccccc4)CC3)O[C@H]2CO)cc1`, the cytotoxicity call is reported as “inactive”.
`C[C@@H]1CN([C@@H](C)CO)C(=O)Cc2cc(NC(=O)CCCCCC(=O)Nc3ccccc3N)ccc2O[C@H]1CN(C)Cc1ccccc1` was tested, and the cytotoxicity call was “inactive”.
For `C[C@@H]1CCCCO[C@@H](CN(C)Cc2ccc(C(F)(F)F)cc2)[C@H](C)CN([C@@H](C)CO)C(=O)c2cc(N(C)C)ccc2O1`, the cytotoxicity call was “inactive”.
With `C[C@H]1CN([C@@H](C)CO)C(=O)c2cccc(NC(=O)Nc3ccc(C(F)(F)F)cc3)c2O[C@@H]1CN(C)Cc1ccc(Cl)c(Cl)c1` the cytotoxicity call was “active”.
For `C[C@@H]1CN([C@@H](C)CO)C(=O)Cc2cc(NC(=O)Nc3ccc(C(F)(F)F)cc3)ccc2O[C@H]1CN(C)CC1CCCCC1`, the cytotoxicity call was “active”.
`COc1ccc(S(=O)(=O)Nc2ccc3c(c2)C(=O)N([C@H](C)CO)C[C@H](C)[C@H](CN(C)Cc2ccccc2)OCCCC[C@H](C)O3)cc1` was tested, and the cytotoxicity call was “inactive”.
With `C[C@@H]1CN([C@@H](C)CO)C(=O)c2cc(NC(=O)Nc3ccc4c(c3)OCO4)ccc2O[C@@H](C)CCCCO[C@H]1CN(C)Cc1ccc(C(F)(F)F)cc1` the cytotoxicity call was “inactive”.
`C[C@@H]1CCCCO[C@H](CN(C)Cc2ccccc2)[C@@H](C)CN([C@@H](C)CO)C(=O)c2cc(NC(=O)Cc3ccccc3)ccc2O1` was tested, and the cytotoxicity call was “inactive”.
In the case of `C[C@H]1CN([C@@H](C)CO)C(=O)c2cccc(NC(=O)Nc3ccc(C(F)(F)F)cc3)c2O[C@@H]1CN(C)C(=O)NC1CCCCC1`, the cytotoxicity call is reported as “active”.
For `C[C@H]1CN([C@@H](C)CO)C(=O)c2cccc(NC(=O)Nc3cccc4ccccc34)c2O[C@H]1CN(C)C(=O)Nc1ccc(F)cc1`, the cytotoxicity call was “inactive”.
`C[C@H](CO)N1C[C@H](C)[C@@H](CN(C)C(=O)Cc2ccccc2)OCCCC[C@H](C)Oc2ccc(NC(=O)Nc3ccc(C(F)(F)F)cc3)cc2C1=O` was tested, and the cytotoxicity call was “inactive”.
